Shown is part of a subset that was picked to be rich in hits.
Glioma ERSR ind = inducers of ER stress response in human glioma cells | U87-MG GRP78 promoter luciferase reporter, 16 h | Potency, µM, usual class: activators | 420,000 compounds, 0.02% hits; further: series mostly up to about 76 µM; nearly all actives have a fitted effect of over 35% in size
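ERSR induction read as luciferase luminescence (Bright-Glo, 10 min at room temperature) in stably transfected human U87-MG glioma cells exposed to compounds for 16 h, using GRP78 as sensor.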
Sfp PPTase inh = blocks B. subtilis Sfp PPTase activity. Q9F4F7. Biochemical Sfp PPTase activity, qHTS. Potency, µM, actives largely listed as inhibitors. 310,000 compounds, 3.5% hits;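 further: the enzyme is Sfp with the accession as filed and its product quenches rhodamine fluorescence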
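Sfp 15 nM + cpd, 15 min RT; start w/ rhodamine-CoA 5 uM, BHQ-2-YbbR 12.5 uM (final); 50 mM Hepes pH 7.6, 10 mM MgCl2, 0.01% NP-40, 0.01% BSA; read 525/598 nm at 0 and 30 min.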
G9a block = blocks human histone lysine methyltransferase G9a; G9a H3K9 monomethylation, AlphaScreen, 2 h; Potency, µM (titrated, usually from 102 µM), most hits filed as inhibitors; 350,000 compounds, 8.8% hits; further: nearly all actives have a fitted effect of over 75% in size
Target sequence (Q96KQ7 913-1193 limits assumed): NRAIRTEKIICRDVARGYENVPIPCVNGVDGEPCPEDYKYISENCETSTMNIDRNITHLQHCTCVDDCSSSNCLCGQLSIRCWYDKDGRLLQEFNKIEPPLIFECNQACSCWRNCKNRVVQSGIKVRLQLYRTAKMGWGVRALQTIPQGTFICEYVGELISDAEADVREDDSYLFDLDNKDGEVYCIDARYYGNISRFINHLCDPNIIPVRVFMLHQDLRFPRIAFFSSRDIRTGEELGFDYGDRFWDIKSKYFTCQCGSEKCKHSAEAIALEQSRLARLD
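G9a (20 nM) preincubated 15 min RT with compounds, then 500 nM biotinylated H3K9 peptide and 20 uM SAM added; 2 h RT reaction. Monomethyl-H3K9 product detected by AlphaScreen with anti-H3K9me1 antibody, streptavidin donor and anti-rabbit IgG acceptor beads.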
12-LOX inh = inhibitors of human 12S-lipoxygenase ALOX12 | purified 12hLO, xylenol orange hydroperoxide absorbance | AID 1671190 | P18054 | Potency, µM (titrated, usually from 108 µM), hits mostly inhibitors | 580,000 compounds, 1.1% hits
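Purified human 12hLO (150 nM final) in 25 mM Hepes, 0.01% Triton X-100, pH 7.0 was preincubated 15 min at room temperature with compound. Then 40 uM arachidonic acid was added, 30 min. Hydroperoxide was read by Fe-XO absorbance ratio 573/405 nm.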
VDR inhibitor = vitamin D3 receptor (human) inhibition. Potency, µM, actives largely listed as inhibitors. 400,000 compounds, 0.93% hits. AID 504847. VDR-SRC2-3 peptide fluorescence polarization, 2 h. P11473
Target sequence (P11473 whole entry, looked up): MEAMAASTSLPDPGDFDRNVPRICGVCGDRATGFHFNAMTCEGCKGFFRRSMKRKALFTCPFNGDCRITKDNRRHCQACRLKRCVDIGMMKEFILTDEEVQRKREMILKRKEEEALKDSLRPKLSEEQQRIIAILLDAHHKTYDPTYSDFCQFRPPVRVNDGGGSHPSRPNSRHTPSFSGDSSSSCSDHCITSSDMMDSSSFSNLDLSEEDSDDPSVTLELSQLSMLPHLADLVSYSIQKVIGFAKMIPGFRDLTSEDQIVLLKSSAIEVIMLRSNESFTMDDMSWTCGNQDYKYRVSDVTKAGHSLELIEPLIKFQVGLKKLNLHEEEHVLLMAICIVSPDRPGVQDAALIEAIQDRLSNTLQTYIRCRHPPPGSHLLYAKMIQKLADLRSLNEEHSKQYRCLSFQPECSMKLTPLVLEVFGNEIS
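Compounds are added to VDR with labelled SRC2-3 coactivator peptide and held 2 h at room temperature. Inhibition of the VDR–peptide interaction is then read as a change in fluorescence polarization.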
A number is an active result; [ ] = remark or other dose. The call rests on the fitted dose curve; in most records, active means well fitted curve in the direction sought with a large enough effect; inconclusive means small, poorly fitted or top-dose-only effect, or another doubt; inactive means no such curve, though single readings can be large; an effect the other way counts as inactive or inconclusive.

Results for Cc1cccc(C(=O)N/N=C2/CC(=O)CC(C)(C)C2)c1 ?
12-LOX inh: inactive

What do the screens show for `Oc1ccccc1/C=N/Nc1ccccc1`?
Glioma ERSR ind: inconclusive; Sfp PPTase inh: inactive; G9a block: 8.9µM; 12-LOX inh: 32µM; VDR inhibitor: inactive

Results for Cc1cccc(C(=O)NCC(=O)N2CCCCCCNC(=O)CC2c2ccccc2)c1 (configuration not stated) ?
12-LOX inh: inactive

What do the screens show for `CNC(=O)CCn1ncc2cc(OC3CCc4cccc(-c5ccc(O)c(F)c5)c43)ccc21` (configuration not stated)?
12-LOX inh: 50µM

Results for Cn1nccc1C(=O)N1CCN(c2cccc(C(F)(F)F)c2)CC1 ?
Glioma ERSR ind: inactive; Sfp PPTase inh: inactive; G9a block: 71µM; 12-LOX inh: inactive; VDR inhibitor: inactive

What do the screens show for `COc1cc(OC)cc(C(=O)NCC(=O)N2CCN(c3ccc(O)cc3)CC2)c1`?
Glioma ERSR ind: inactive; Sfp PPTase inh: 56.2µM; G9a block: 22.4µM; 12-LOX inh: inconclusive; VDR inhibitor: inactive

What do the screens show for `CCOC(=O)c1c(CSc2ccsc2)n(C)c2cc(Br)c(O)c(CN(C)C)c12`?
Glioma ERSR ind: inactive; Sfp PPTase inh: inactive; G9a block: 32µM; 12-LOX inh: inconclusive; VDR inhibitor: inconclusive

How did N#CC(C(=O)C1c2ccccc2Oc2ccccc21)c1nc2ccccc2[nH]1 (configuration not stated) do in these assays?
12-LOX inh: inactive

How did O=C(O)/C(=C\C=C\c1ccco1)NC(=O)c1ccccc1 do in these assays?
12-LOX inh: 1.6µM

Results for Cc1ccc(/C=N/NC(=O)Cn2nnc(N)n2)cc1 ?
Glioma ERSR ind: inactive; Sfp PPTase inh: inactive; G9a block: inactive[12.7 µM]; 12-LOX inh: inactive; VDR inhibitor: inactive

How did CCOc1cc(CNC2CCCC2)cc(Cl)c1OCc1ccc(F)cc1 do in these assays?
Glioma ERSR ind: inactive; Sfp PPTase inh: 39.8µM; G9a block: inactive[12.7 µM]; 12-LOX inh: inconclusive; VDR inhibitor: inactive

Results for Cn1cccc1CN1CCC[C@]2(N[C@H](c3ccccc3)[C@@H]3C(=O)N(Cc4ccccc4)C(=O)[C@@H]32)C1=O ?
Glioma ERSR ind: inactive; 12-LOX inh: 10µM

What do the screens show for `O=C(Nc1ccc(S(=O)(=O)Nc2ccccn2)cc1)c1cccc(Cl)c1`?
Glioma ERSR ind: inactive; Sfp PPTase inh: inactive; G9a block: 25.1µM; 12-LOX inh: inconclusive; VDR inhibitor: inactive

How did COc1ccc(C(=O)Nc2ccc(NC(C)=O)cc2)cc1S(=O)(=O)N1CCCC1 do in these assays?
Glioma ERSR ind: inactive; G9a block: inactive[12.7 µM]; 12-LOX inh: inactive; VDR inhibitor: inactive

What do the screens show for `Nc1nccnc1C(=O)NCC(F)(F)F`?
12-LOX inh: inactive

What do the screens show for `S=c1[nH]ncn1/N=C/c1ccc(Br)cc1`?
Glioma ERSR ind: inactive; Sfp PPTase inh: inactive; G9a block: 1.26µM; 12-LOX inh: inconclusive; VDR inhibitor: inactive

How did C[N+]1(C)CC2CCC(Cl)=C(Cl)C2C1 (configuration not stated) do in these assays?
12-LOX inh: inactive

What do the screens show for `CCOC(=O)CCn1c(CC(=O)OCC)nc2ccccc21`?
Glioma ERSR ind: inactive; Sfp PPTase inh: inactive; G9a block: 50.1µM; 12-LOX inh: inactive; VDR inhibitor: inactive

What do the screens show for `Cc1cc(NC(=O)CSc2ncc(-c3ccc(Cl)cc3)o2)ccc1F`?
12-LOX inh: inactive

Results for COC(=O)C(C)(C)NC(=O)CNC(=O)OCc1ccccc1 ?
12-LOX inh: inactive

What do the screens show for `C=CCOC(=O)C1=C(C)NC(SCC(=O)NC(=O)OCC)=C(C#N)C1c1cccnc1` (configuration not stated)?
Glioma ERSR ind: inactive; Sfp PPTase inh: inconclusive; G9a block: 50µM; 12-LOX inh: inactive; VDR inhibitor: inactive

Results for COc1cccc(Nc2nnc(SCN3C(=O)c4ccccc4C3=O)s2)c1 ?
Glioma ERSR ind: inactive; Sfp PPTase inh: inactive; G9a block: inconclusive; 12-LOX inh: inactive; VDR inhibitor: inactive

What do the screens show for `COc1cccc(CC(=O)N2CCC3(CC2)NC(=O)N(c2cccc(Cl)c2)N3)c1`?
12-LOX inh: 1.4µM

What do the screens show for `O=C(CCc1c[nH]c2ccccc12)N1CCCC1c1ccc(F)cc1` (configuration not stated)?
12-LOX inh: inactive

How did CC(C)c1ccccc1NC(=O)CNCCc1ccc(C(F)(F)F)cc1 do in these assays?
Glioma ERSR ind: inactive; Sfp PPTase inh: 79.4µM; G9a block: inactive[12.7 µM]; 12-LOX inh: inactive; VDR inhibitor: inactive

How did Cc1noc(C)c1-c1cc2cc(CN(C)C)oc2c(Nc2cccnc2)n1 do in these assays?
12-LOX inh: inactive

What do the screens show for `CCC(C)NC(=O)c1cccc(N(C)C)c1` (configuration not stated)?
12-LOX inh: inactive

Results for O=C(NCc1ccccc1CN1CCCC1)c1ccccc1Cl ?
12-LOX inh: inactive

Results for C=CCNCCCOc1ccc(Cl)cc1Br ?
Glioma ERSR ind: inactive; Sfp PPTase inh: inactive; G9a block: inconclusive; 12-LOX inh: inconclusive; VDR inhibitor: inactive

What do the screens show for `CCC(C(=O)c1ccccc1)n1c(N2CCN(C)CC2)nc2c1c(=O)n(C)c(=O)n2C` (configuration not stated)?
12-LOX inh: inactive

Results for O=C(CSc1nnc(Cn2c(=O)sc3ccccc32)n1-c1ccccc1)Nc1nccs1 ?
Glioma ERSR ind: inactive; Sfp PPTase inh: 79µM; G9a block: 35µM; 12-LOX inh: inactive; VDR inhibitor: inactive

Results for CCOC(=O)c1c(NC(=O)c2ccc(Cl)s2)sc(C)c1C ?
Glioma ERSR ind: inactive; Sfp PPTase inh: inactive; G9a block: inactive; 12-LOX inh: inactive; VDR inhibitor: inactive

Results for COc1ccc(-c2cc(C(=O)NCC(C)C)c3c(C4CCCN4)nn(C)c3n2)cc1 (configuration not stated) ?
12-LOX inh: inactive[6.33 µM]

What do the screens show for `CC1CCCN(S(=O)(=O)c2ccc3c(c2)C(C)(C)C(=O)N3CC(=O)NC2CCCCCC2)C1` (configuration not stated)?
12-LOX inh: inactive

How did CC(C)CCN1C[C@@H]2[C@H](C1)N(CCOc1ccccc1)C(=O)C(C)(C)[S+]2(=O)[O-] do in these assays?
12-LOX inh: inactive

What do the screens show for `CCCc1ccc(C(=O)COC(=O)c2cccc(S(C)(=O)=O)c2)cc1`?
12-LOX inh: inactive

How did CN(C)c1ccc(-c2cc(-n3ccnc3)ncn2)cc1 do in these assays?
Glioma ERSR ind: inactive; Sfp PPTase inh: 50.1µM; 12-LOX inh: inconclusive; VDR inhibitor: 50.1µM

From PubChem BioAssay
